Reference: ChEMBL document CHEMBL3988442, “University of Dundee, Small-Polar-MMV Screening Library” (2021)
Among all 53,000 compounds or so, about 900 (1.7%) showed an effect of 50% or more. The sample holds strong results, similar compounds and a random draw of the others, so the mix is not that of the screen.

test system: Mycobacterium tuberculosis; assay: Cornell - Phenotypic assay to identify agents that inhibit growth of Mycobacterium tuberculosis; assay type: functional; design: scale not given: direction of the effect not stated beside the values; conditions: 10 mM as filed; unlikely as a test dose

| SMILES | Percent Effect |
| --- | --- |
| CN(C)[C@@H]1CN(Cc2ccccn2)C[C@H]1c1cn(C)c2ccccc12.Cl | 54.37% |
| O=C(Nc1nccs1)c1csc(NC2CCCC2)n1 | 105.9% |
| O=C(c1sccc1-n1cnnn1)N1CCC(Cc2ccccc2)CC1 | 28.81% |
| CCCC(=O)N1CCOC2(COCCN(CC(=O)NC)C2)C1.O=C(O)C(F)(F)F (configuration not stated) | 6.771% |
| CS(=O)(=O)N[C@H]1CCO[C@]2(CCN(C(=O)c3ccccn3)C2)C1.O=C(O)C(F)(F)F | 4.539% |
| Cc1cnn(CC(C)NCc2nc(-c3ccoc3)no2)c1 (configuration not stated) | -18.82% |
| COCCN1CC2(CCN(Cc3ccco3)CC2)c2ccccc21 | 57.89% |
| COc1ccc(CN2CC(=O)N(c3ccc(C)cc3)CC2C)cc1O (configuration not stated) | 5.464% |
| Cc1cccc(CS(=O)(=O)NCc2nn(C)c3c2CCCC3)c1 | 18.68% |
| Cn1ccnc1-c1ccc(NC[C@H]2CCc3ccccc3O2)nn1 | 35.04% |
| O=C(CSC1CCc2ccccc2NC1=O)NC1CC1 (configuration not stated) | -0.1015% |
| CCc1c(C)nc(-n2nc(C3CC3)cc2NC(C)=O)[nH]c1=O | 9.536% |
| Cl.NC(Cc1nc(-c2ccccc2)no1)c1ccccc1 (configuration not stated) | 19.6% |
| Cc1nc(C)c(C(=O)N2CCc3nnc(C4CCCN4C)n3CC2)s1 (configuration not stated) | 53.89% |
| c1ccc(C2CCN(c3cncc(-n4cccn4)n3)CC2)cc1 | 25.96% |
| Cc1noc([C@H]2C[C@H]3OCC[C@H]3N(Cc3ccc(F)cc3)C2)n1.O=C(O)C(F)(F)F | 52.79% |
| c1ccc2oc(CN3CCCCC3Cn3cncn3)nc2c1 (configuration not stated) | 10.3% |
| CCNC(=O)N(Cc1cccc(OC)c1)C1CCC(O)CC1 (configuration not stated) | 21.75% |
| CC(=O)N1CCC(c2n[nH]cc2-c2ccnc(N)c2)C1 (configuration not stated) | -32.92% |
| CCCc1cncnc1N1CCC(NCc2ccc(O)cc2)CC1 | 28.01% |
| O=C(COc1ccc2c(c1)CCC2)N1CCOCC1c1ncon1 (configuration not stated) | 12.9% |
| c1ccc2ncc(CC3CCNC3)cc2c1 (configuration not stated) | -46.09% |
| CCN1c2ccc(-c3cncn3CCCn3ccnc3C)cc2CC1C.Cl (configuration not stated) | 54.49% |

| SMILES | Percent Effect |
| --- | --- |
| CN(CCNC(=O)c1cnc(-c2ccccc2)nc1)S(C)(=O)=O | -18.18% |
| CCC1CN(CCNS(C)(=O)=O)c2ccccc2O1 (configuration not stated) | 23.74% |
| Cc1ccc(CN2CCCC(c3cnccn3)C2)s1 (configuration not stated) | 14.09% |
| O=C(c1c(F)cccc1F)N1CCC[C@@H]1Cn1c(=O)oc2ccccc21 | 34.56% |
| Cc1cc(-c2cnc(NCc3ccncc3)nc2C(C)C)on1 | 71.23% |
| COC(=O)CCc1c(C)nn(-c2nc(C)cc(=O)[nH]2)c1C | 23.13% |
| Cc1nonc1CNC(=O)C(C)Oc1ccccc1F (configuration not stated) | 47.11% |
| Cc1cc(-c2cnc(NC3CC3)nc2-c2ccco2)on1 | 47.86% |
| Cc1ccccc1CN1CCC(NCC2CNc3ccnn3C2)CC1 (configuration not stated) | 54.71% |
| NC(=O)c1ccc(C(=O)N(Cc2ccc(O)cc2)CC2CC2)cc1 | -5.401% |
| O=C(C1CC1)N(Cc1ccc2cc[nH]c2c1)C1CC1 | 42.2% |
| CC(=O)N1C[C@@H]2CN(S(=O)(=O)C3CC3)CCO[C@@H]2C1 | -7.882% |
| COc1cccc(CN(C)Cc2c(C)noc2C)c1OC | -9.272% |
| CCn1cc(NC(=O)CN2CCC(Oc3ccccc3C)CC2)c(C)n1 | 45.29% |
| CC(C)CCC(=O)Nc1ccc2oc(=O)n(CCN(C)C)c2c1 | -39.6% |
| CSCCC1c2nc[nH]c2CCN1Cc1ccccc1C(F)(F)F (configuration not stated) | 2.921% |
| O=C(COc1ccc2c(c1)CCC2)N1CCCC1c1ccc[nH]1 (configuration not stated) | 107.5% |
| O=S(=O)(c1cccnc1)N1CCN(Cc2nc(-c3ccco3)cs2)CC1 | 31.36% |
| CC(C)n1nccc1CN1Cc2nccn2CC1c1ccccc1 (configuration not stated) | 55.64% |
| CCCn1cc(C(=O)N2CCCC(Cc3nccs3)C2)cn1 (configuration not stated) | -22.26% |
| CN(C)C(=O)CNC(=O)c1ccn(-c2ccc3ccccn23)n1 | 8.811% |
| O=C(Nc1ccnn1Cc1ccc(Cl)cc1)C1CCS(=O)(=O)C1 (configuration not stated) | -30.31% |
| Cc1nccn1CCCn1cncc1-c1ccc2c(c1)CCC(C)N2C.Cl (configuration not stated) | 54.25% |

| SMILES | Percent Effect |
| --- | --- |
| CCn1c(C)cc(C(=O)N2CCC(Nc3cccnn3)CC2)c1C | 7.118% |
| Cc1ccc2[nH]c(C3CCN(CC(N)=O)CC3)nc2c1 | -20.2% |
| CC(C)(O)CN1CCN(C(=O)c2cc3ccccc3c(=O)[nH]2)CC1 | 11.41% |
| CO[C@@H]1CCN(Cc2ccccn2)[C@@H]2CN(Cc3ccco3)C[C@@H]21.O=C(O)C(F)(F)F.O=C(O)C(F)(F)F.O=C(O)C(F)(F)F | -14.11% |
| Cc1ncsc1C(=O)N1CCC(c2ncncc2-c2ccnc(N)c2)C1 (configuration not stated) | -0.8467% |
| O=C(c1cnc(-c2cccnc2)nc1)N1CCSCC1 | -5.308% |
| O=C(O)CC(O)(CC(=O)O)C(=O)O.c1ccc([C@@H]2CN(Cc3ccncc3)C[C@H]2c2cc[nH]n2)cc1 | 17.96% |
| CN1CCN(c2nsc(-c3ccccc3)c2C#N)CC1 | 72.37% |
| CN(C)S(=O)(=O)N1CC(c2nc(-c3ccsc3)no2)C1 | 18.06% |
| CCCS(=O)(=O)N1CCN(c2ccnc(N3CCCCC3)n2)CC1 | 50.94% |
| c1cc(C2CCN(c3cnccn3)CC2)ncn1 | 5.379% |
| CCC(CN1CCCC1)NC(=O)C1(c2ccc(F)cc2)CC1 (configuration not stated) | 38.36% |
| Cc1cc(C(F)(F)F)n2nc(C3CCN(S(=O)(=O)N(C)C)CC3)cc2n1 | -8.533% |
| CCc1cnc(CN(C(C)=O)C2CCN(CCc3ccccc3)C2)o1 (configuration not stated) | -5.219% |
| CCn1c(C2CCCN2Cc2noc(C(C)(C)C)n2)nc2ccccc21 (configuration not stated) | 13.86% |
| COc1cc(CNCc2ccc(C(C)O)cc2)cc2c1OCO2 (configuration not stated) | 3.367% |
| O=C(c1ccc[nH]1)N1CCOCC12CCCC2 | -33.44% |
| CC1CCN(C(=O)CN2CC(c3nc(C4CC4)no3)C2)CC1.O=C(O)C(=O)O | -25.89% |
| COC(=O)c1ccc(Cn2cnc(C#N)n2)cc1 | 33.09% |
| COc1cccc(-c2nc(CNC(C)Cn3cccn3)cs2)c1 (configuration not stated) | 32.64% |
| COc1ccc(Cc2c(O)nc(SC)n(-c3ccccc3)c2=O)cc1 | -12.72% |
